PostGolgi ctrl: yeast control strain growth, post-Golgi counter-screen | efflux-deficient yeast background strain, growth absorbance A615, 16 h | inhibition, % at 10 µM | 98,000 tested, 5% active
CYP2C9 inhib: blocks human cytochrome P450 2C9; CYP2C9 Supersomes, luciferin-H conversion, luminescence; inhibition, % at 5 µM; P11712; AID 777; 96,000 tested, 20% active;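 active = blocking of liver enzyme CYP2C9 beyond about 50% at 5 µM, limit read from the data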
Target sequence (P11712 whole entry, looked up): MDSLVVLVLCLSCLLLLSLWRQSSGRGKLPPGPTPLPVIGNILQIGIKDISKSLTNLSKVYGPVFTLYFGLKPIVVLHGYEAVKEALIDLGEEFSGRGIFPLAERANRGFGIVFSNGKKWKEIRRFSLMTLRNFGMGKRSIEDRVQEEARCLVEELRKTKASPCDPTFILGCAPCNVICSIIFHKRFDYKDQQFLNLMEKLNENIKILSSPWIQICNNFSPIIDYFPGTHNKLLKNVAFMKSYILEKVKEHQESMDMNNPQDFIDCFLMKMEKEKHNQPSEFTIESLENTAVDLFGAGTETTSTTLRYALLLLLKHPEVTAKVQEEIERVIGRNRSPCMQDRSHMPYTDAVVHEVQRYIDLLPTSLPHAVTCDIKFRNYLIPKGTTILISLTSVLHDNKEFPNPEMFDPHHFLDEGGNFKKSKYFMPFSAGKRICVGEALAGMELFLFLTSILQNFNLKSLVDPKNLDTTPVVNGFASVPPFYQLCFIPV
CYP2C19 inh: human CYP2C19 inhibition; AID 778; 96,000 tested, 21% active; CYP2C19 Supersomes, luciferin-H EGE luminescence, 30 min; inhibition, % at 5 µM;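 active = CYP2C19 inhibition above a set limit at 5 µM in the primary screen, cut at about 50% in these data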;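 also: plate controls were negative control wells for no effect and 2.5 mM tranylcypromine positive control for full effect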
CYP2C19 activ: increases human CYP2C19 enzyme activity; recombinant CYP2C19, luciferin-H EGE luminescence; active compounds read high; 0 = fully inhibited enzyme, 1 = untreated enzyme; 96,000 tested, under 10 active; activation factor at 5 µM;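 active = activation factor of at least 2 at 5 µM in the primary screen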;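 also: 0 = wells with 2.5 mM tranylcypromine and 1 = vehicle-only wells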
PostGolgi yeast: growth inhibition of a yeast mutant, post-Golgi transport screen; AID 739; post-Golgi transport phenotypic cell assay; inhibition, % at 10 µM; 98,000 tested, 0.9% active;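 also: yeast cells grown in 1536-well plates; yeast grown about 18 h at 30C before absorbance read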
CYP2C9 activ: increases human cytochrome P450 2C9 activity; recombinant CYP2C9, luciferin-H conversion, luminescence; active compounds read high; factor 1 = untreated enzyme, 0 = blocked; AID 1024; 96,000 tested, 1.4% active; P11712; activation factor at 5 µM;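 active = activation factor of 2 or more for CYP2C9 at a 5 µM dose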;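 also: 0 = sulfaphenazole-blocked wells and 1 = vehicle-only wells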
Numbers without * were called inactive; . = no result given. Sampled rows, rich in hits. Any-hit rate of the full collection: about 32%. Rule as the data show it, unless noted: active = inhibition above about 30%; inactive = the rest.

SMILES	PostGolgi ctrl	CYP2C9 inhib	CYP2C19 inh	CYP2C19 activ	PostGolgi yeast	CYP2C9 activ
CCc1ccc(NC(=O)CSC2=C(C#N)C(c3ccco3)C3=C(CCCC3=O)N2)cc1 (stereo unspecified)	4.8	19.3	32.8	0.7	0.2	0.8
COc1ccc(C(c2c[nH]c3ccccc23)c2c[nH]c3ccccc23)cc1O	54.4*	100.3*	94.6*	0.1	-2.0	0
Cc1nn(C)c(C)c1S(=O)(=O)N(CC(=O)Nc1ccccn1)c1ccc(C(C)C)cc1	7.9	.	.	.	1.1	.
O=C(CCCCCn1c(=S)[nH]c2ccccc2c1=O)N1CCOCC1	-3.4	18.7	30.1	0.7	-7.4	0.8
COc1cccc(C2NC(=O)NC(C)=C2C(=O)Nc2ccccc2C)c1 (stereo unspecified)	8.8	-19.2	-13.1	1.1	-0.2	1.2
COc1cc(-c2nnc3sc(-c4cccs4)nn23)cc(OC)c1OC	23.3	79.7*	69.5*	0.3	-2.5	0.2
Cc1cccc(-n2nnnc2SCC(=O)NCCN2C(=O)CSC2=O)c1	1.5	-71.0	77.2*	0.2	0.6	1.7
C=CCNc1oc(/C=C/c2ccccc2)nc1C#N	29.4	73.6*	68.1*	0.3	0.3	0.3
Cc1nc2ccccc2nc1OCC(=O)N1CCN(c2ccccc2)CC1	22.7	-23.5	23.3	0.8	2.0	1.2
COCCn1c(N)c(C(=O)NCC2CCCO2)c2nc3ccccc3nc21 (stereo unspecified)	8.0	21.4	19.6	0.8	3.1	0.8
CCCOC(=O)c1ccc(Oc2c(-c3ccc(OC)cc3O)n[nH]c2C)cc1	4.6	83.4*	46.3	0.5	-6.7	0.2
O=C(CCC1CCCCC1)NCc1cccs1	18.6	16.1	40.8	0.6	-5.6	0.8
CCOC(=O)N1CCN(c2nc(-c3cccs3)cc(C(F)(F)F)n2)CC1	11.8	6.7	8.1	0.9	-2.8	0.9
CCC(=O)N1CCc2cc(S(=O)(=O)CCC(=O)NCc3cccs3)ccc21	-2.3	4.2	1.6	1	-2.6	1
Cc1noc(C)c1COC(=O)c1ccc(S(=O)(=O)NCc2ccco2)cc1	19.6	99.6*	72.3*	0.3	-7.1	0
CCC(C)NS(=O)(=O)c1ccc(S(=O)(=O)N2CCCC3(CCCCC3)C2)cc1 (stereo unspecified)	4.6	73.5*	35.4	0.6	-4.6	0.3
CCC(=O)N1c2ccc(S(=O)(=O)CCC(=O)NCCC3=CCCCC3)cc2CC1C (stereo unspecified)	0.6	61.1*	21.1	0.8	-2.0	0.4
CN1CCN(c2ccc(Cl)cc2NS(=O)(=O)c2ccccc2Cl)CC1	14.7	17.2	18.7	0.8	-3.2	0.8
COc1cccc(CNc2nc3nc(C)cc(=O)n3[nH]2)c1	14.3	4.5	-7.0	1.1	0.9	1
Cc1cc(C)cc(NC(=S)N2CCC(c3nc4ccccc4s3)CC2)c1	11.2	-2.4	-1.3	1	-4.8	1
CCCCc1ccc(Nc2ncnc3nc[nH]c23)cc1	60.1*	42.0	53.0*	0.5	-5.8	0.6
Cc1csc(NC(=O)CN(C)S(=O)(=O)c2cccc3cccnc23)n1	4.8	84.2*	90.6*	0.1	-5.2	0.2
CCOC(=O)C1=C(C)N=C2SC(C)C(=O)N2C1c1ccc(OCC)c(OCC)c1 (stereo unspecified)	3.1	60.9*	54.5*	0.5	-2.7	0.4
COc1ccc(N(CC(=O)N2CCCC(C)C2)S(=O)(=O)c2c(C)nn(C)c2C)cc1 (stereo unspecified)	-6.7	37.4	53.4*	0.5	-1.6	0.6
COc1ccc(C(C#N)Nc2ccccc2OC)cc1 (stereo unspecified)	1.0	-23.9	22.0	0.8	-1.7	1.2
SMILES	PostGolgi ctrl	CYP2C9 inhib	CYP2C19 inh	CYP2C19 activ	PostGolgi yeast	CYP2C9 activ
CCOC(=O)Cc1csc(NS(=O)(=O)c2ccc3c4c(cccc24)C(=O)N3CC)n1	15.9	95.3*	44.3	0.6	-10.9	0
CC(C)=C1SC(N2CCN(c3cccc(C(F)(F)F)c3)CC2)=NC1=O	5.3	-62.2	-11.0	1.1	4.8	1.6
Cc1noc(C)c1COC(=O)c1ccccc1Sc1ccccc1C#N	30.3*	74.2*	59.1*	0.4	-8.3	0.3
CCOC(=O)c1c(NC(=O)c2ccccc2)sc2c(O)c(CN(CC)CC)ccc12	22.4	47.0	14.1	0.9	9.3	0.5
COc1ccc(CCNC(=S)NC(=O)c2ccccc2)cc1OC	18.4	28.1	60.9*	0.4	4.5	0.7
Fc1ccc(CN2CCCCCCC2)cc1F	-4.5	5.9	27.1	0.7	-3.9	0.9
COc1ccc(-c2cc(C(F)(F)F)n3nc(C(=O)NCc4ccco4)c(Cl)c3n2)cc1	-3.1	48.3	28.4	0.7	-0.6	0.5
O=C(CN1CCOCC1)Nc1ccccc1NC(=O)C1CCN(c2ncccn2)CC1	7.6	11.9	29.2	0.7	-2.3	0.9
COCCn1c(=O)[nH]c2cc(C(=O)NCC3CCCO3)ccc2c1=O (stereo unspecified)	4.9	1.7	-4.1	1	2.8	1
O=C(CSc1nc2c(c(=O)n1-c1ccccc1)SCC2)N1CCN(c2ccccc2)CC1	16.5	63.0*	82.5*	0.2	-0.8	0.4
CC1(C)SCC2C(=O)N3C(CSC3(C)C)C(=O)N21 (stereo unspecified)	1.1	9.7	14.5	0.9	21.8	0.9
C#CCOC(=O)CCC(=O)NCCc1ccccc1	6.1	26.3	67.3*	0.3	-7.8	0.7
O=C(COc1ccc(-n2cnnn2)cc1)N1CCN(c2ccc(F)cc2)CC1	4.8	2.1	-2.4	1	-4.5	1
CCc1[nH]nc2c1C(Cc1ccccc1)C(C#N)=C(N)O2 (stereo unspecified)	28.8	14.4	53.2*	0.5	-0.8	0.9
COc1cccc(Nc2nc(-c3sc(NC(=O)c4ccccc4)nc3C)cs2)c1	18.3	58.6*	23.3	0.8	-6.8	0.4
COC(=O)c1cc(Br)ccc1OC(=O)c1cccnc1	-0.3	22.8	11.6	0.9	4.6	0.8
CC/C(=N\NC(=O)c1ccncc1)C12CC3CC(CC(C3)C1)C2	1.6	14.1	93.9*	0.1	6.0	0.9
COc1ccc(C(=O)N(c2ccccc2)C2C=CS(=O)(=O)C2)cc1 (stereo unspecified)	0.0	-6.4	0.2	1	14.6	1.1
CCOc1ccc(Cc2c(Cl)nc(N)nc2Cl)cc1	17.9	-3.9	52.7*	0.5	8.2	1
COc1ccc2nc(SCC(=O)Nc3cc(C)on3)[nH]c2c1	20.9	39.4	43.0	0.6	37.1*	0.6
CCCNS(=O)(=O)c1ccc(NC(=O)c2cccnc2)cc1	24.2	97.6*	37.7	0.6	4.8	0

From PubChem BioAssay
